Among the data in ChEMBL document CHEMBL3988442, “University of Dundee, Small-Polar-MMV Screening Library” (2021) are Percent Effect values, retold here.

The whole screen tested about 67,000 compounds, of which about 300 (0.45%) showed an effect of 50% or more. The sample holds strong results, similar compounds and a random draw of the others, so the mix is not that of the screen.

Chain of Polyketide synthase Pks13 (Mycobacterium tuberculosis (strain ATCC 25618 / H37Rv)) (I6X8D2 whole entry): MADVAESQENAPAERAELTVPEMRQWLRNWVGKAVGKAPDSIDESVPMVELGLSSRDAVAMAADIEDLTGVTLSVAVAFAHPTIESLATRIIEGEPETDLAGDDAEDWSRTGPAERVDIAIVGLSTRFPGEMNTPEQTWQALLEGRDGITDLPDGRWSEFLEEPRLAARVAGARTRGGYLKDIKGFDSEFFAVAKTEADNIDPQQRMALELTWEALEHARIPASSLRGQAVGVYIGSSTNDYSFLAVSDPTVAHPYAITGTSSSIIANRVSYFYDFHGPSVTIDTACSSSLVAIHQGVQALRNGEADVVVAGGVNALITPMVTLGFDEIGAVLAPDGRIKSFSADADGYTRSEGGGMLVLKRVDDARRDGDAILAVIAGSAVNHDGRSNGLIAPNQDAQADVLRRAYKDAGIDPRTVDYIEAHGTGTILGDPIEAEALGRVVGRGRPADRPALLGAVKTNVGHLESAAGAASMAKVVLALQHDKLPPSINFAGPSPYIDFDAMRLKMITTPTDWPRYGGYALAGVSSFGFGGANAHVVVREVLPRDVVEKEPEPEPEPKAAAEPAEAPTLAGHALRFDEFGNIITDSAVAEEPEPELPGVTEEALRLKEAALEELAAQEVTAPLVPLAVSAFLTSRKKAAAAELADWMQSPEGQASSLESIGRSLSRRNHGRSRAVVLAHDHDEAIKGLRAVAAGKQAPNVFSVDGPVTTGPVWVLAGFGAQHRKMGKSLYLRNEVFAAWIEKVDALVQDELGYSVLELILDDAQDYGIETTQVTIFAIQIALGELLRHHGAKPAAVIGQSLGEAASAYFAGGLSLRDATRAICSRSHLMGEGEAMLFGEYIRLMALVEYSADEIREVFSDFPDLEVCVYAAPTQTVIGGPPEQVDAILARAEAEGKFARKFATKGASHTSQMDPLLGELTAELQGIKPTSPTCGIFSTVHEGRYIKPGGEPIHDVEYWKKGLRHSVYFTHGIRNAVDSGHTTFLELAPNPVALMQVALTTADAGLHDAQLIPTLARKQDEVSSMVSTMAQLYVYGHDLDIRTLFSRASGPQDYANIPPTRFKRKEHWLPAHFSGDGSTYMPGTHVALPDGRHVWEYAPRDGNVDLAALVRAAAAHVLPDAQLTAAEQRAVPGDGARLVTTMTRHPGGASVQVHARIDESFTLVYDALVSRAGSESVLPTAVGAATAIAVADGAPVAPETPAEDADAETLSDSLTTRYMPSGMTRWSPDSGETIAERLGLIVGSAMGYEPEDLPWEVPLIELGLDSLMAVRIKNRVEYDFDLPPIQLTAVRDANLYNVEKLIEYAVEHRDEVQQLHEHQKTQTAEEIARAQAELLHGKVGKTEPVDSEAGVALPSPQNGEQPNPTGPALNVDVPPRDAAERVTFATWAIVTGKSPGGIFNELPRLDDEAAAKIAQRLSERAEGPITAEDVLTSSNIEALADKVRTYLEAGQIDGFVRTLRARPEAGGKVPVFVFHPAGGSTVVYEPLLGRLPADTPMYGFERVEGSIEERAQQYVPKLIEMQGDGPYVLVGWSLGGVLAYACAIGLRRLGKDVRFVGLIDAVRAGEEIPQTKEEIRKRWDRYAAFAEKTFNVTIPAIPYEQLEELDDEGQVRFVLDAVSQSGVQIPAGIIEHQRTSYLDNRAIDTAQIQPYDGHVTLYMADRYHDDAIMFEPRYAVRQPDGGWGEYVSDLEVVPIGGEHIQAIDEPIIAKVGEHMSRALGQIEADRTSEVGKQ

This assay addresses Polyketide synthase Pks13 (Mycobacterium tuberculosis (strain ATCC 25618 / H37Rv)) (UniProt I6X8D2). Description: Mycobacterium tuberculosis Polyketide synthase 13 Thioesterase (PKS13). Set-up: scale not given: in the data most compounds retested in dose-response had high values. It is filed as functional. The settings on record: 30 µM.
On to `O=C(CCc1n[nH]c2c1CCCC2)N1C[C@@H]2CC[C@H](C1)N(CC1CC1)C2`, for which the Percent Effect is -15.4%.
As to `Cc1ccc(C(=O)N2C[C@H](OCc3cccnc3)[C@H]3COC[C@H]32)cn1`, the Percent Effect came out at -11.8%.
Next, `CCc1cnc(N2CC[C@H]3[C@@H]2CCC(=O)N3CC2CCOCC2)nc1`: 88.2%; `COCCN1CCCC2(CCN(c3ncnc(C)c3C)C2)C1=O` (stereo not given): 6.43%.
Next, `CC1CCN(S(=O)(=O)c2cccn(CC(=O)NC3CCCC3)c2=O)CC1`: 3.17%; `COc1ccccc1CN1C(=O)O[C@@H]2CN(c3ccccn3)C[C@@H]21`: 4.73%.
In the case of `O=C(O)Cn1nc(C2CC2)c2c(-c3cccs3)ccnc21` it was 46.3%; in that of `CN(C)C[C@H]1C[C@@H](CO)CN(C(=O)c2cc(=O)[nH]c3cc(F)ccc23)C1`, -20%.
For `COCCN1CCO[C@@H]2CN(Cc3ccc(C)s3)C[C@@H]2C1`, the Percent Effect worked out at -27.7%.
In the case of `Cn1ccc(C(=O)NCc2ccc(CN3CCCCC3)cc2)cc1=O` it was 4.22%; in that of `CCC(CC)C(=O)n1ccn(S(=O)(=O)c2ccc(C)cc2)c1=O`, 69.1%; in that of `Cc1ccnc(OC[C@]23COC[C@H]2CN(C(=O)c2cnccn2)C3)n1`, -10.7%.
In the case of `Cn1cc(-c2ncc3c(c2C(=O)O)CCN(CC2CC2)C3)cn1` it was -9.1%; in that of `O=C1CN([C@@H]2CC[C@@H](NS(=O)(=O)c3ccccc3F)[C@H]2O)CCN1`, -2.59%; in that of `Cc1ccc(C(=O)N2CCN(c3ncnc4nc(N)ccc34)CC2)o1`, 65.6%.
In the case of `NS(=O)(=O)Cc1ccc(CNc2cncc(-n3cccn3)n2)cc1`, the Percent Effect came out at 133%.
Next, `Cc1cccc(OCc2ccc(C(=O)N3N=CCC3(O)C(F)(F)F)o2)c1` (stereo not given): 45.3%.
Next, `c1cnc(N2CCO[C@H]3CN(CC4CCOC4)C[C@H]32)cn1` (stereo not given in full): -2.77%; `COc1ncccc1CN1C[C@@H]2COC[C@]2(CNS(C)(=O)=O)C1`: 1.01%.
Next, `Nc1nccnc1CC1CCCN(Cc2c[nH]c3ccccc23)C1` (stereo not given): 15.3%.
As for `CN(C)C(=O)[C@]12CCCN(CC3CC3)C[C@H]1CN(c1ccccn1)C2`, the Percent Effect is -21.7%.
Regarding `CCC(CNC(=O)COC)Oc1cccc(F)c1` (stereo not given), the Percent Effect was determined as 60.4%.
On to `CCN(CC)[C@@H]1CN(Cc2cnn(C)c2)[C@@H]2COC[C@H]12`, for which the Percent Effect is -19.3%.
Next, `Cn1nnc(NCc2ccc(-c3ccc(Br)cc3)o2)n1`: 13.4%; `COc1ccc(CCC(C)Nc2cccc(SC)c2)cc1` (stereo not given): 65.2%; `CCc1ncc2c(n1)CN(CC1CCCCO1)CC2` (stereo not given): 78.1%.
In the case of `COCCNC(=O)[C@@H]1CN(c2ncccn2)C[C@H]2OCC[C@H]21` it was -43.5%; in that of `NC(=O)C1CCCN1C(=O)c1cc(C2CC2)nc2ccc(F)cc12` (stereo not given), -9.51%.
In the case of `CCS(=O)(=O)N1CCc2cc(C(=O)N(C)C)c(NCC3CC3)nc2CC1` it was -30.5%.
Regarding `CC(C)N1CCO[C@H]2CN(C(=O)c3ccsc3)C[C@H]21`, the Percent Effect is -16%.
In the case of `Cc1nnsc1C(=O)N1CC[C@H](c2ccccc2)[C@@H]2[C@H]1CCCCN2C` it was 56.9%; in that of `Cc1csc2ncc(-c3ccnc(N4CCN(C)CC4)n3)c(=O)n12`, -27.4%.
With `c1ccc(CN2CCO[C@H]3[C@H](OCCN4CCCC4)CC[C@@H]32)nc1`, the Percent Effect is -5.53%.
Next, `CO[C@@H]1CCN(S(=O)(=O)N(C)C)[C@@H]2CN(Cc3ccncc3)C[C@@H]21`: -11%; `COc1ccc(-c2ccnc3nc(N4CCCCC4)[nH]c(=O)c23)cc1`: 75%; `Cc1noc([C@]23COC[C@H]2CN(S(=O)(=O)C2CC2)C3)n1`: -31.1%.
In the case of `CCOc1c(Cl)cccc1NS(=O)(=O)c1cc(C)c(C(=O)O)s1` it was -18.8%.
In the case of `c1ccc(CN2CCN3C[C@H](Oc4cccnc4)C[C@H]3C2)nc1` it was -35.4%; in that of `Cc1cc(C(=O)N2C[C@@H]3COC[C@]3(c3nnc(C4CC4)o3)C2)on1`, -7.03%.
Regarding `Cc1noc(C)c1CCC(=O)NCC1(O)CCN(c2ccccn2)C1` (stereo not given), the Percent Effect is 1.81%.
In the case of `OCC1(Cc2cccc(Cl)c2)CCCN(c2ncccn2)C1` (stereo not given) it was 20.3%.
In the case of `CN(CC(N)=O)C(=O)c1cnc(-c2ccc(Cl)s2)s1` it was -171%; in that of `Cc1noc(CNc2ccc(CC(=O)N3CCSCC3)cc2)n1`, 70.3%; in that of `Cc1ccnc(OC[C@]23COC[C@H]2CN(C(=O)c2ccnn2C)C3)n1`, -7.96%.
Take `O=C(Nc1cccnc1)[C@@H]1COC[C@H]2CN(C3CCCC3)C[C@H]21`: the Percent Effect was -9.56%.
Next, `O=C(c1ccnnc1)N1C[C@H]2CCC[C@@H](OCc3cccnc3)[C@@H]2C1`: 8.09%.
As to `Cn1cc(Br)c(C(=O)NCCn2cc(Br)cn2)n1`, the Percent Effect turned out to be -18.6%.
With `Cc1c[nH]c(C(=O)N2C[C@H]3CC[C@@H]2CN(Cc2cscn2)C3)n1`, the Percent Effect was -15.7%.
Next, `Cc1csc([C@H]2C[C@@H]3CCN(Cc4cc(C)on4)C[C@H]3O2)n1`: -10.9%.
In the case of `O=C(O)[C@]12CCCN(Cc3ccccc3)C[C@H]1CN(c1ncccn1)C2`, the Percent Effect was -25.9%.
Next, `CN(C)C(=O)CO[C@H]1CN(Cc2ccsc2)[C@@H]2COC[C@H]12`: -4.76%; `O=C(c1cnn2ccccc12)N1CCCC(OCc2ccccn2)C1` (stereo not given): -9.11%.
For the compound `CCN1CCN(S(=O)(=O)N2CCCC2)[C@H]2CS(=O)(=O)C[C@H]21`, the Percent Effect was -23.5%.
Next, `Cn1ccnc1CN1C[C@H](N2CCOCC2)[C@@H]2OCCC[C@@H]21`: -10.5%; `CN(C)c1ccc(CN2C[C@H]3CC[C@@H]2CN(C2CCOCC2)C3)cn1`: -33%; `CCc1cc(C(=O)N2CCC(c3cc4ncccc4cn3)CC2)on1`: 16.1%.
Next, `Cc1ncc2c(n1)CN(CC1CCCCO1)CC2` (stereo not given): -13.3%; `O=c1[nH]c2cc3c(cc2cc1CN1CCCC1c1ccccn1)OCO3` (stereo not given): 78.6%; `COc1ccc(NC(C)C(=O)N2CCN(c3ccccc3)CC2)cn1` (stereo not given): 31.4%.
For the compound `Cc1ccc(N2CCCC3(COCCN(c4nccs4)C3)C2)nn1` (stereo not given), the Percent Effect is -10.9%.
In the case of `CCN1C[C@H]2CCN(C(=O)Nc3ccccc3C)CC[C@H]2S1(=O)=O` it was -46.2%.
Next, `COCCNc1nc2c(c(NCc3ccncc3)n1)CCNCC2`: -8.09%; `N#Cc1cc(C#N)c(SCC(=O)Nc2ccc(F)cc2)nc1N`: 65.2%; `c1cc(CN2C[C@@H]3OCCN(CC4CCCO4)[C@@H]3C2)cs1` (stereo not given in full): -16.8%.
As to `COc1cc(/C=C/c2ncc(C(=O)O)s2)cc(Cl)c1O`, the Percent Effect was found to be 64.9%.
Next, `O=C(c1ccncc1)N1C[C@@H]2CC[C@H](C1)N(S(=O)(=O)c1cccnc1)C2`: -25.8%.
In the case of `CC(=O)N1[C@H](Cn2cncn2)C[C@@H]2CN(C(=O)NC3CC3)CC[C@@H]21` it was 12.2%; in that of `CN1CCCC[C@@H]2[C@H]1[C@@H](c1ccccc1)CCN2C(=O)c1ccccc1`, -32%; in that of `O=C1OCCN1CC(=O)N1C[C@H]2CC[C@@H]1CN(C(=O)c1ccccn1)C2`, -14.6%.
With `O=C(c1cccnc1)N1CCN2C(=O)N(Cc3ccc(F)cc3)C[C@H]2C1`, the Percent Effect turned out to be 2.86%.
Next, `CCc1n[nH]c(C2CN(C(=O)c3ncoc3CC)CCO2)n1` (stereo not given): -48.2%; `COCC(=O)N1C[C@H]2CNC[C@@]2(C(=O)NCc2cccc3[nH]ccc23)C1`: -18.7%; `CC(=O)N1CCC(NC(=O)c2cc(Cl)ccc2O)CC1`: 95.8%.
In the case of `Cc1cccc(CN2C[C@@H]3OCCN(c4cnccn4)[C@@H]3C2)n1` it was -4.22%; in that of `CC(C)(CO)CNC(=O)c1cc(-c2cc[nH]n2)n2ccccc12`, 67.2%.
